Results taken from PubChem BioAssay (NCI).
About 79,000 compounds went through this panel and 15% of them were active in at least one assay; those are over-represented in the sample as a whole. Rule as the data show it: active = growth inhibition above about 70%; inactive = the rest.

Assays:
[1] = NCI Yeast Anticancer Drug Screen. Data for the rad50 strain (AID 155);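 also: 0% = growth of vehicle-only cultures of the same strain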; settings: S. cerevisiae rad50 strain growth inhibition; at 50.0 µM; active compounds read high
Procedure, shortened: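 Growth of the mutant yeast was measured after compound exposure and referenced to vehicle-treated cultures.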

[2] = NCI Yeast Anticancer Drug Screen. Data for the mec2-1 strain (AID 157); settings: S. cerevisiae mec2-1 strain, at 50.0 µM, active compounds read high
Procedure, shortened: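 Using mec2-1 yeast: add compound, measure growth, express inhibition versus vehicle-treated cultures.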

[3] = NCI Yeast Anticancer Drug Screen. Data for the sgs1 mgt1 strain (AID 161);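 also: 0% = growth of cultures given vehicle only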; settings: S. cerevisiae sgs1 mgt1 strain, at 50.0 µM, active compounds read high
Procedure, shortened: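 Percent growth inhibition was derived by comparing compound-exposed mutant yeast with vehicle-exposed cultures. The strain carries alterations in DNA damage repair.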

[4] = NCI Yeast Anticancer Drug Screen. Data for the cln2 rad14 strain (AID 165);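 also: 0% = growth equal to vehicle treated cultures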; settings: S. cerevisiae cln2 rad14 strain, at 50.0 µM, active compounds read high
Procedure, shortened: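 Yeast strain cln2 rad14, bearing defects in cell cycle control and DNA repair, serves as the test system; values reflect growth inhibition compared with vehicle.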

[5] = NCI Yeast Anticancer Drug Screen. Data for the bub3 strain (AID 167); settings: S. cerevisiae bub3 mutant strain, at 50.0 µM, active compounds read high
Procedure, shortened: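 Whole-cell yeast assay. The mutant strain was incubated with compounds, and growth inhibition was determined by comparison with vehicle-treated cells.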

[6] = NCI Yeast Anticancer Drug Screen. Data for the mlh1 rad18 strain (AID 175); settings: S. cerevisiae mlh1 rad18 strain growth inhibition; at 50.0 µM; active compounds read high
Procedure, shortened: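 Steps: expose repair-defective yeast to compound; measure growth; express inhibition against vehicle-treated controls.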

Measured: growth inhibition

CCOP(=O)(Cc1c(C)cc(Br)c2ccccc12)OCC
inactive: [1] -2.85% | [2] -13.8% | [3] -0.95% | [4] -32.2% | [5] 5.45% | [6] -9.35%

BrC1Cc2ccccc2C(Br)Cc2ccccc21 (stereo not drawn)
inactive: [1] -7.65% | [2] -5.1% | [3] -1.05% | [4] -47.5% | [5] 4% | [6] -9.6%

CC1(C)C2C=CC1(C)C1(CC2)OCCO1 (stereo not drawn)
inactive: [1] 10.5% | [2] 17.5% | [3] -20.5% | [4] 20.8% | [5] -55.8% | [6] -115%
